In PubChem BioAssay (Tox21):
Results filed as inconclusive are left out. Active and inactive are the calls of the source. Unless noted, calls follow the shape of the dose curve; as a rule, active = well fitted curve in the direction sought with a large enough effect in the repeat runs; inconclusive = weak or mixed curves; inactive = no such curve, though single readings can be large; an effect the other way counts as inactive or inconclusive.

Key:
[1] = qHTS assay for small molecule agonists of the p53 signaling pathway (AID 651631; calls by dose curve; also: nearly all actives have a fitted effect of over 15% in size)
Procedure, shortened: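 HCT-116 p53RE-bla reporter line, 16 h compound treatment at 37 °C, then fluorescence after 2 h with B/G FRET substrate.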

[2] = qHTS assay for small molecules that induce genotoxicity in human embryonic kidney cells expressing luciferase-tagged ATAD5 (AID 651632); also: nearly all actives have a fitted effect of over 15% in size
Procedure, shortened: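 HEK293T cells carrying luciferase-tagged ATAD5 were given compound or DMSO vehicle and incubated 16 hr at 37C, 5% CO2. Luciferase activity was read after 30 min at room temperature with Amplite; a rise signals genotoxic stress.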

[3] = qHTS assay for small molecules that induce genotoxicity in human embryonic kidney cells expressing luciferase-tagged ATAD5 - cell viability (AID 651634; calls by dose curve; also: nearly all actives have a fitted effect of over 25% in size)
Procedure, shortened: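 HEK293T cells carrying luciferase-tagged ATAD5, 2,000 cells/well, exposed to compound for 15.5 hr at 37C. Viability read as live-cell protease activity by CellTiter-Fluor fluorescence after 30 min at 37C.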

[4] = qHTS assay for small molecule disruptors of the mitochondrial membrane potential - cell viability (AID 720634; calls by dose curve;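 also: human HepG2 liver cancer cells; series mostly up to about 83 µM; nearly all actives have a fitted effect of over 20% in size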)
Procedure, shortened: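 HepG2 cells, 2,000 per well, attached overnight, then treated 1 hr at 37 C, 5% CO2. Viability read as ATP by CellTiter-Glo luminescence after 30 min at room temperature. Read in the same wells as the m-MPI membrane-potential dye assay.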

[5] = qHTS assay for small molecule disruptors of the mitochondrial membrane potential (AID 720635)
Procedure, shortened: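 Mitochondrial membrane potential tracked with Mito-MPS dye, red aggregates (ex 540/em 590 nm) against green monomers (ex 490/em 535 nm). Compound treatment 1 hr at 37C, dye 30 min in HepG2.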

[6] = qHTS assay to test for compound auto fluorescence at 590 nm (red) in HepG2 cells (AID 720674)
Procedure, shortened: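 1 hr compound incubation on HepG2 cells, 37 C, 5% CO2; plate read ex 540 nm / em 590 nm; intensities reported as Rose Bengal sodium equivalents.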

[7] = qHTS assay to test for compound auto fluorescence at 535 nm (green) in HepG2 cells (AID 720675)
[8] = qHTS assay to test for compound auto fluorescence at 460 nm (blue) in HEK293 cells (AID 720678)
Procedure, shortened: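 Blue read-out at excitation 405 nm and emission 460 nm follows overnight compound exposure of HEK293 cells at 37C in 5% CO2. Activity is given as auto fluorescence equivalency to triamterene.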

[9] = qHTS assay to test for compound auto fluorescence at 590 nm (red) in HEK293 cells (AID 720679)
Procedure, shortened: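 Red channel, Ex/Em 540/590nm; signal expressed as equivalency to Rose Bengal sodium. HEK293, 2,000 cells/well, 10% dialyzed FBS; 23 nL compound pinned after 4-5 hr attachment; overnight 37C/5% CO2 before reading.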

[10] = qHTS assay for small molecule agonists of the p53 signaling pathway - cell viability (AID 651633; calls by dose curve;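 also: p53RE-bla HCT reporter cells with a stable beta-lactamase p53 reporter; series mostly up to about 83 µM; nearly all actives have a fitted effect of over 30% in size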)
Procedure, shortened: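 Viability counter-read: CellTiter-Glo luminescence (30 min, room temperature) in the same p53RE-bla plates. These plates had been exposed to compounds for 16 h at 37 C.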
% is scaled to controls: 0 for no effect and ±100 for the full control effect.

OCCC(F)(F)C(F)(F)C(F)(F)C(F)(F)C(F)(F)C(F)(F)F
inactive: Potency [1] | Potency [2] | outcome [3] | outcome [4] | Potency [5] | outcome [6] | outcome [7] | outcome [8] | outcome [9]

N[C@H]1C(O)O[C@H](CO)[C@@H](O)[C@@H]1O (some centres not stated)
inactive: Potency [1] | Potency [2] | outcome [3] | outcome [4] | Potency [5] | outcome [6] | outcome [7] | outcome [8] | outcome [9]

C[n+]1ccccc1/C=N/O
inactive: Potency [1] | Potency [2] | outcome [10] | outcome [4] | Potency [5] | fluorescence, % of fluorescein control [7] -0.126% [at 18.6 µM] | fluorescence, % of triamterene [8] -0.0874% [at 18.6 µM] | fluorescence, % of fluorescent control [9] -1.07% [at 18.6 µM]

CCO/C=C1\N=C(c2ccccc2)OC1=O
inactive: Potency [1] | Potency [2] | outcome [3] | Potency [5] | outcome [7] | outcome [8] | outcome [9]

COC(=O)c1ccccc1Cl
inactive: Potency [1] | Potency [2] | outcome [3] | outcome [4] | outcome [6] | outcome [7] | outcome [8] | outcome [9]

CC(C)(C)OC(=O)c1ccccc1C(=O)O
inactive: Potency [1] | Potency [2] | outcome [3] | Potency [5] | outcome [6] | outcome [7] | outcome [8] | outcome [9]

COC(=O)C(c1ccccc1Cl)N1CCc2sccc2C1 (configuration not stated)
inactive: Potency [1] | Potency [2] | outcome [3] | outcome [4] | Potency [5] | outcome [6] | outcome [7] | outcome [8] | outcome [9]

Clc1cc(Cl)c(Cl)c(Cl)c1Cl
inactive: Potency [1] | Potency [2] | outcome [3] | outcome [4] | outcome [6] | outcome [7] | outcome [8] | outcome [9]

C=CC(=O)CC
inactive: Potency [1] | Potency [2] | outcome [3] | outcome [4] | outcome [6] | outcome [7] | outcome [8] | outcome [9]

C/C=C(\C)C(=O)OC/C=C(\C)CCC=C(C)C
inactive: Potency [1] | Potency [2] | outcome [3] | outcome [4] | Potency [5] | outcome [6] | outcome [7] | outcome [8] | outcome [9]

C[C@]12C=CC(=O)C=C1[C@@H](F)C[C@@H]1[C@@H]2[C@@H](O)C[C@@]2(C)[C@H]1CC[C@]2(O)C(=O)CO
inactive: Potency [1] | Potency [2] | outcome [10] | Potency [5] | outcome [6] | outcome [7] | outcome [8] | outcome [9]

Cc1cc(C)c(N)c(Cl)c1
inactive: Potency [1] | Potency [2] | outcome [10] | outcome [4] | outcome [6] | outcome [7] | outcome [8] | outcome [9]

CCCC[O][Al]([O]CCCC)[O]CCCC
inactive: Potency [1] | Potency [2] | outcome [3] | outcome [4] | Potency [5] | outcome [6] | outcome [7] | outcome [8] | outcome [9]

C=CC(=O)OCC[N+](C)(C)C
inactive: Potency [1] | Potency [2] | outcome [10] | outcome [4] | outcome [6] | outcome [7] | outcome [8] | outcome [9]

CCC(C)SSC(C)CC (configuration not stated)
inactive: Potency [1] | Potency [2] | outcome [3] | outcome [4] | outcome [6] | outcome [7] | outcome [8] | outcome [9]

CC(=O)Nc1ccc(S(=O)(=O)Nc2cc(C)on2)cc1
inactive: Potency [1] | Potency [2] | outcome [10] | outcome [4] | Potency [5] | outcome [6] | outcome [7] | outcome [8] | outcome [9]

COc1cnc(NS(=O)(=O)c2ccc(N)cc2)nc1
inactive: Potency [1] | Potency [2] | outcome [3] | outcome [4] | Potency [5] | fluorescence, relative to Rose Bengal [6] -0.0895% [at 18.6 µM] | fluorescence, % of fluorescein control [7] -0.0734% [at 18.6 µM] | fluorescence, % of triamterene [8] 0.0096% [at 18.6 µM] | fluorescence, % of fluorescent control [9] 0.0444% [at 18.6 µM]

COc1cc2nc(N3CCN(C(=O)C4CCCO4)CC3)nc(N)c2cc1OC (configuration not stated)
inactive: Potency [1] | Potency [2] | outcome [10] | outcome [4] | outcome [6] | outcome [7] | outcome [8] | outcome [9]

CN(C)CCCN(C)C
inactive: activation [1] 3.19% [at 8.3 µM] | activation [2] -0.426% [at 8.08 µM] | activity change, negative = cytotoxicity [10] 10.5% [at 8.08 µM] | activity change, negative = cytotoxicity [4] 7.6% [at 8.08 µM] | fluorescence, % of fluorescein control [7] -0.223% [at 3.72 µM] | fluorescence, % of triamterene [8] -0.32% [at 3.72 µM] | fluorescence, % of fluorescent control [9] -0.954% [at 3.72 µM]

O=CN1CCCCC1
inactive: Potency [1] | Potency [2] | outcome [10] | outcome [4] | Potency [5] | outcome [7] | outcome [8] | outcome [9]

C[C@@H]1CC[C@@]2(OC1)O[C@H]1C[C@H]3[C@@H]4CC[C@H]5C[C@@H](O)CC[C@]5(C)[C@H]4CC(=O)[C@]3(C)[C@H]1[C@@H]2C
inactive: Potency [1] | Potency [2] | outcome [10] | outcome [4] | Potency [5] | fluorescence, relative to Rose Bengal [6] -1.11% [at 18.6 µM] | fluorescence, % of fluorescein control [7] -0.248% [at 18.6 µM] | fluorescence, % of triamterene [8] 0.0136% [at 18.6 µM] | fluorescence, % of fluorescent control [9] 0.373% [at 18.6 µM]

C[C@@H]1NC(=O)[C@@H](N)CNC(=O)[C@H](C2CCNC(N)=N2)NC(=O)/C(=C/NC(N)=O)NC(=O)[C@H](CNC(=O)C[C@@H](N)CCCN)NC1=O (some centres not stated)
inactive: Potency [1] | Potency [2] | outcome [10] | outcome [4] | Potency [5] | outcome [6] | outcome [7] | outcome [8] | outcome [9]

C=CCOC(=O)CCCCCCCC
inactive: Potency [1] | Potency [2] | outcome [3] | outcome [4] | Potency [5] | outcome [6] | outcome [7] | outcome [8] | outcome [9]

CCCCCCCCOCCC#N
inactive: Potency [1] | Potency [2] | outcome [3] | Potency [5] | outcome [6] | outcome [7] | outcome [8] | outcome [9]

CC1(C)C(=O)C(C)(C)C1=O
inactive: Potency [1] | Potency [2] | outcome [3] | Potency [5] | outcome [7] | outcome [8] | outcome [9]

CC(=O)Oc1ccc(C(C)=O)cc1
inactive: Potency [1] | Potency [2] | outcome [10] | outcome [6] | outcome [7] | outcome [8] | outcome [9]

CC(C)(C)C(=O)CC(=O)C(C)(C)C
inactive: Potency [1] | Potency [2] | outcome [10] | outcome [4] | outcome [6] | outcome [7] | outcome [8] | outcome [9]
